This is an account of results in PubChem BioAssay (Tox21).

Structures are written as SMILES. Results filed as inconclusive are left out. Active and inactive are the calls of the source. Unless noted, calls come from the whole dose curve; as a rule, active = well fitted curve in the direction sought with a large enough effect in the repeat runs; inconclusive = weak or mixed curves; inactive = no such curve, though single readings can be large; an effect the other way counts as inactive or inconclusive.

The nature of assay [1]: qHTS assay to identify small molecule agonists of the peroxisome proliferator-activated receptor delta (PPARd) signaling pathway - cell viability counter screen (AID 743211). Note: nearly all actives have a fitted effect of over 55% in size. Note: potency is the fitted concentration of half-maximal effect. The gist of the method:
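Luminescent ATP viability assay (CellTiter-Glo, 30 min RT) in UAS-bla HEK293H cells carrying the PPAR delta reporter construct, 3000 cells/well, after a 17 h compound treatment at 37 C.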
(qHTS replaces the single test concentration by a dilution series.)

The nature of assay [2]: qHTS assay to identify small molecule antagonists of the peroxisome proliferator-activated receptor delta (PPARd) signaling pathway - cell viability counter screen (AID 743213). Note: nearly all actives have a fitted effect of over 50% in size. Note: potency is the fitted concentration of half-maximal effect. The gist of the method: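 CellTiter-Glo was added to PPARd-bla HEK293H wells following 17 h compound treatment in the presence of 300 nM L165041. Luminescence was recorded after 30 min at room temperature.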

In assay [3] the target is Peroxisome proliferator-activated receptor delta (Homo sapiens) (UniProt Q03181). Nature of the assay: qHTS assay to identify small molecule antagonists of the peroxisome proliferator-activated receptor delta (PPARd) signaling pathway (AID 743215; active = well fitted inhibition curve with a large enough effect in the signal ratio in the repeat runs, not every such curve was filed as active; the % refers to the signal ratio;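 note: cells stimulated with agonist L165041 at 300 nM final during compound exposure; series mostly up to about 62 µM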). The procedure, abridged:
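Screen format: qHTS, antagonist mode. HEK293H PPARd-bla cells received compound and 300 nM L165041 (final), 17 h, 37 C. Beta-lactamase detected via FRET substrate fluorescence, 2 h, room temperature.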

For assay [4], the target named is Bile acid receptor (Homo sapiens) (UniProt Q96RI1). Nature of the assay: qHTS assay to identify small molecule agonists of the farnesoid-X-receptor (FXR) signaling pathway (AID 743220; active = well fitted activation curve with a large enough effect in the signal ratio in the repeat runs, not every such curve was filed as active; the % refers to the signal ratio). The gist of the method:
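FXR-UAS-bla HEK 293T cells carrying a UAS-driven beta-lactamase reporter were plated for 5 h at 37C/5% CO2, then exposed to DMSO-dissolved Tox21 10K compounds for 16 h at 37C. A LiveBLAzer B/G FRET substrate was loaded for 2 h at room temperature before fluorescence reading.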

Assay [5] is described as follows: qHTS assay to identify small molecule antagonists of the farnesoid-X-receptor (FXR) signaling pathway - cell viability counter screen (AID 743221; active = well fitted cell-killing curve with a large enough effect in the repeat runs, not every such curve was filed as active; note: nearly all actives have a fitted effect of over 50% in size). The gist of the method:
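In GeneBLAzer FXR-UAS-bla HEK 293T cells stimulated with 50 uM chenodeoxycholic acid (final), compounds acted for 16 h at 37 C. Viability was assessed afterwards by CellTiter-Glo luminescence.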

In assay [6] the target is Vitamin D3 receptor (Homo sapiens) (UniProt P11473). Nature of the assay: qHTS assay to identify small molecule agonists of the vitamin D receptor (VDR) signaling pathway (AID 743222; calls by dose curve). The gist of the method: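 Using LiveBLAzer B/G FRET detection, agonism was scored in VDR-bla cells exposed overnight (16 h, 37C) to DMSO-dissolved compounds; substrate incubation was 2 h at room temperature.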
Sequence of Vitamin D3 receptor (Homo sapiens) (P11473 whole entry, looked up): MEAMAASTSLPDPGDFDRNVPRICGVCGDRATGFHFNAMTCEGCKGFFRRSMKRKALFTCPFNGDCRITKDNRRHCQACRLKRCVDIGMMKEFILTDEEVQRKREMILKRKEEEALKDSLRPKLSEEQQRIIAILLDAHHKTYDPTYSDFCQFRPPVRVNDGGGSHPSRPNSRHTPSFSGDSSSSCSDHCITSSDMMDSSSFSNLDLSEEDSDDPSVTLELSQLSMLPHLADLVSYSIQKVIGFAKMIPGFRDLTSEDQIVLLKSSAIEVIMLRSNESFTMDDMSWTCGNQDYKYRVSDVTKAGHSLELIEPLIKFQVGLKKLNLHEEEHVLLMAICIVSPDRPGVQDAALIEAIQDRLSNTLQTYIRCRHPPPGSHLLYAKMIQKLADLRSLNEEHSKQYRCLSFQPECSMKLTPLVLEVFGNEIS

For assay [7] the target is unchanged. Put plainly: qHTS assay to identify small molecule antagonists of the vitamin D receptor (VDR) signaling pathway (AID 743223; active = well fitted inhibition curve with a large enough effect in the signal ratio in the repeat runs, not every such curve was filed as active; the % refers to the signal ratio). The procedure, abridged:
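Agonist 1alpha,25-dihydroxyvitamin D3 (3 nM in well) was added with each compound to VDR-bla cells preincubated 4 h. Cells stood 16 h at 37C, then FRET substrate 2 h at room temperature; fluorescence intensity recorded.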

A short description of assay [8]: qHTS assay to identify small molecule agonists of the vitamin D receptor (VDR) signaling pathway - cell viability counter screen (AID 743224). Note: series mostly up to about 63 µM; nearly all actives have a fitted effect of over 50% in size. The gist of the method: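 Counter screen for cytotoxicity: VDR-bla cells at 2,000 cells/well, 16 h compound exposure, then CellTiter-Glo luminescence after the beta-lactamase measurement.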
Assay [9] in a line: qHTS assay to identify small molecule antagonists of the vitamin D receptor (VDR) signaling pathway - cell viability counter screen (AID 743225). Note: nearly all actives have a fitted effect of over 50% in size. The gist of the method: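 Luminescent cell viability (CellTiter-Glo) in VDR-bla HEK 293T cells after 16 h compound exposure at 37C in the presence of 3 nM final 1-alpha,25-dihydroxy vitamin D3.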
Assay [10] in a line: qHTS assay to identify small molecule agonists of the NFkB signaling pathway - cell viability counter screen (AID 1159515; calls by dose curve; note: series mostly up to about 61 µM; nearly all actives have a fitted effect of over 55% in size). The procedure, abridged: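 Counter screen run alongside the NFkB-bla agonist assay: ME-180 reporter cells exposed to compounds for 5 hr, then lysed with CellTiter-Glo in the same wells. Luminescence, read after 30 min, reflects viable cells.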
Assay [11] in a line: qHTS assay to identify small molecule agonists of the endoplasmic reticulum stress response signaling pathway (AID 1159516; active = well fitted activation curve with a large enough effect in the signal ratio in the repeat runs, not every such curve was filed as active; the % refers to the signal ratio). The gist of the method:
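For this screen, HeLa cells stably carrying beta-lactamase under the ER stress response element received test compounds, positive controls or DMSO for 5 hr at 37 C; B/G FRET substrate was then added and dual-wavelength emission recorded.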

A short description of assay [12]: qHTS assay to identify small molecule agonists of the endoplasmic reticulum stress response signaling pathway - cell viability counter screen (AID 1159517; calls by dose curve). The gist of the method: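 Cpd-treated ESRE-bla HeLa (5 hr, 37 C) → LiveBLAzer 2 hr RT → CellTiter-Glo 30 min RT → luminescence.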
The nature of assay [13]: qHTS assay to identify small molecule antagonists of the retinoid-related orphan receptor gamma (ROR-gamma) signaling pathway - cell viability counter screen (AID 1159520). Note: nearly all actives have a fitted effect of over 50% in size. Note: potency is the fitted concentration of half-maximal effect. The gist of the method: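 Tet-on ROR gamma CHO cells (1,000/well) were plated 4 hr, given compounds in DMSO for 2 hr at 37 C, then induced with 1 uM final doxycycline for 16 hr. Viability was read as ATP by CellTiter-Glo luminescence after 30 min.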

Assay [14] has as its target Nuclear receptor ROR-gamma (Homo sapiens) (UniProt P51449). Nature of the assay: qHTS assay to identify small molecule antagonists of the retinoid-related orphan receptor gamma (ROR-gamma) signaling pathway (AID 1159521; note: nearly all actives have a fitted effect of over 50% in size; note: potency is the fitted concentration of half-maximal effect). The gist of the method: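 CHO cells expressing RORγ under a TET-on promoter, luciferase under RORE control. Dox 1 uM final, 16 h; compounds added 2 h prior. Luminescence decrease measured.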

Assay [15] addresses Retinoic acid receptor RXR-alpha (Homo sapiens) (UniProt P19793). Nature of the assay: qHTS assay to identify small molecule agonists of the RXR signaling pathway (AID 1159527; calls by dose curve; note: nearly all actives have a fitted effect of over 35% in size). The procedure, abridged:
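Beta-lactamase reporter assay, agonist format. Engineered HEK 293T line, charcoal-stripped FBS at 2%, overnight (16 hr) exposure, fluorescence at 460 and 530 nm after 405 nm excitation.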

In assay [16] the target is Peroxisome proliferator-activated receptor delta (Homo sapiens) (UniProt Q03181). Put plainly: qHTS assay to identify small molecule agonists of the peroxisome proliferator-activated receptor delta (PPARd) signaling pathway (AID 743212; calls by dose curve). The gist of the method: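 Cells expressing a UAS-driven beta-lactamase reporter (PPARd-bla HEK293H) were given test compounds after a 5 h settle and kept at 37 C. Reporter activity was then measured as FRET fluorescence using LiveBLAzer B/G substrate.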
Sequence of Peroxisome proliferator-activated receptor delta (Homo sapiens) (Q03181 whole entry, looked up): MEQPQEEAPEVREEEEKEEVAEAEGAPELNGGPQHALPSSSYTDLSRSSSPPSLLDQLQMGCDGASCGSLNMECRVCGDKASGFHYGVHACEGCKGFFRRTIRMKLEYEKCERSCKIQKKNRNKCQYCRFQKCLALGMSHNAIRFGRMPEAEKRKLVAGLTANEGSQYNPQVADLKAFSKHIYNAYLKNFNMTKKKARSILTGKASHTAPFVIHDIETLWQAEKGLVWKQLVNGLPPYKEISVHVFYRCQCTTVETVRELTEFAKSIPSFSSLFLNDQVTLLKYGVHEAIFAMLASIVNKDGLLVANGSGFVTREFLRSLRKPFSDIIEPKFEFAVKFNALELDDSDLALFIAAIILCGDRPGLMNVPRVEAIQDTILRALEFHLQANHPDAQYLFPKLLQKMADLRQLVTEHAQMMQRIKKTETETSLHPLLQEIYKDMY

Assay [17] in a line: qHTS assay to identify small molecule agonists of the farnesoid-X-receptor (FXR) signaling pathway - cell viability counter screen (AID 743218). Note: nearly all actives have a fitted effect of over 45% in size. The procedure, abridged: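 Same-well cytotoxicity check on FXR-UAS-bla HEK 293T cells: 5 h attachment, 16 h compound at 37 C, CellTiter-Glo luminescence read at room temperature after 30 min.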
Assay [18] can be described thus: qHTS assay to identify small molecule agonists of the AP-1 signaling pathway - cell viability counter screen (AID 1159525; calls by dose curve; note: nearly all actives have a fitted effect of over 55% in size). The procedure, abridged: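 Each titration point was normalised to DMSO and tetra n-octyl ammonium bromide controls. The read was Cell Titer Glo luminescence after 30 min at RT, following 5 h compound exposure of ME-180 AP-1-bla cells at 37 °C.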

Assay [19] in a line: qHTS assay to identify small molecule agonists of the AP-1 signaling pathway (AID 1159526; calls by dose curve).
Assay [20] has as its target Bile acid receptor (Homo sapiens) (UniProt Q96RI1). Put plainly: qHTS assay to identify small molecule antagonists of the farnesoid-X-receptor (FXR) signaling pathway (AID 743217; active = well fitted inhibition curve with a large enough effect in the signal ratio in the repeat runs, not every such curve was filed as active; the % refers to the signal ratio). The gist of the method: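 Quantitative HTS, beta-lactamase reporter format: FXR-UAS-bla HEK 293T cells co-treated 16 h at 37 °C with compounds and 50 uM final chenodeoxycholic acid, then read by B/G FRET fluorescence.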

Sequence of Retinoic acid receptor RXR-alpha (Homo sapiens) (P19793 whole entry, looked up): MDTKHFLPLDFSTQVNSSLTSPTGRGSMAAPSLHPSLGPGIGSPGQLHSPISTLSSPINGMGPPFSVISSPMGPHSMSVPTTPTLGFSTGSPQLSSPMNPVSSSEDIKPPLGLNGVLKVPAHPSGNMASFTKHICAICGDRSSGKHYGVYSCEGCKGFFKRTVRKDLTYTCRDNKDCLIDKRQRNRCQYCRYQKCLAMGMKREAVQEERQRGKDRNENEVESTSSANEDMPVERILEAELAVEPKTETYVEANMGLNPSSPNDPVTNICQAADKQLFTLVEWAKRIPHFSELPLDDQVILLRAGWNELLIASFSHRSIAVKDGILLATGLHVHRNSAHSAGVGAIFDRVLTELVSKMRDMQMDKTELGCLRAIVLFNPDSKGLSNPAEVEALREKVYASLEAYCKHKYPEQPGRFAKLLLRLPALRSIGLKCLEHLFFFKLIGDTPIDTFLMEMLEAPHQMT
Sequence of Bile acid receptor (Homo sapiens) (Q96RI1 whole entry, looked up): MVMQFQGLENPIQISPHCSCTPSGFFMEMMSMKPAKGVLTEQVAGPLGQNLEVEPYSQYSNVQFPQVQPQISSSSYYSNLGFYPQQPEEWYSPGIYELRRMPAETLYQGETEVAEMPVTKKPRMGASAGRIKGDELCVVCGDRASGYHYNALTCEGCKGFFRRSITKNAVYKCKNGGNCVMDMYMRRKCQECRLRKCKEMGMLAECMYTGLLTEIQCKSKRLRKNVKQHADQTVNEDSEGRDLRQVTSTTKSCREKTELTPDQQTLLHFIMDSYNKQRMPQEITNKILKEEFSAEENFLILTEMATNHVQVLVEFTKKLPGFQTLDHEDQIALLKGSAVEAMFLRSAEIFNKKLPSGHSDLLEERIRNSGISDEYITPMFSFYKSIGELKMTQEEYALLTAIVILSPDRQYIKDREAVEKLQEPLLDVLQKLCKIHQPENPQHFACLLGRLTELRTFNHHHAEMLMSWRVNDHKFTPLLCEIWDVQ

As for `C=CC(=O)OCCOC(=O)CCC(=O)O`, the Potency entry in [1], in [2], in assay [5], in assay [7], in assay [8] and in [9] was “inactive” throughout. In addition, the Potency result in assay [10], in assay [11], in assay [13], in [14] and in [15] was “inactive” in each case. Also, the result in assay [3], in [4], in assay [6] and in [12] was inactive.
In the case of `CCCCCCCCCCCCCCC1CO1` (centres undefined), the Potency result in assay [1], in [2], in assay [17], in [7], in assay [8] and in assay [10] was “inactive” each time. Besides, the Potency entry in assay [11], in assay [13], in [14], in assay [18] and in [19] was “inactive” in each case. In addition, the result in [16] and in assay [6] was inactive.
Turning to `N#Cc1cc2ccccc2c2ccccc12`, the result in assay [16], in assay [3], in assay [20], in [4], in assay [6] and in [12] was inactive. Also, the Potency result in assay [2], in assay [17], in [5], in assay [7], in assay [8] and in [9] was “inactive” in each case. Moreover, the Potency entry in assay [10], in [11], in [13], in assay [14] and in assay [15] was “inactive” in each case.
On to `O=C(NS(=O)(=O)/C=C/c1cccs1)c1ccc(F)cc1Br`, for which the Potency result in assay [1], in assay [2], in assay [17], in assay [7], in assay [8] and in assay [9] was “inactive” in each case. For the same compound, the Potency result in assay [10], in assay [11], in assay [13], in [14], in assay [18] and in assay [19] was “inactive” each time. The compound was called inactive in assay [16], in assay [4] and in assay [6].
Turning to `O=C(Nc1ccccc1)OCC(CN1CCCCC1)OC(=O)Nc1ccccc1` (centres undefined), the Potency in assay [1] and in assay [2] was 26.6 µM (active) in each case. Moreover, the outcome in assay [4] and in [6] was inactive. For the same compound, the Potency result in assay [5], in assay [9], in [10], in assay [11], in [13] and in assay [14] was “inactive” each time. Further, the Potency entry in assay [18] and in [19] was “inactive” in each case.
As for `CC(=O)N(CC(=O)N(C)C)c1ccccc1`, the Potency entry in assay [1], in assay [2], in assay [5], in [7], in assay [8] and in [9] was “inactive” in each case. The Potency result in assay [10], in [13], in [14], in [18] and in [15] was “inactive” each time. Moreover, the compound was called inactive in assay [16], in [4] and in assay [6].
For `Cc1cc(O)ccc1N`, the Potency result in assay [1], in [17], in assay [9] and in [10] was “inactive” throughout. Moreover, the result in [16], in assay [20] and in [12] was inactive. The Potency in assay [13] is 54.8 µM (active); in [14], 24.5 µM (active).
On to `SC1CCCC1`, for which the Potency result in assay [1], in [2], in [17], in assay [5], in assay [8] and in assay [9] was “inactive” in each case. The Potency result in [10], in assay [13], in assay [14], in assay [18] and in assay [19] was “inactive” in each case. Moreover, the compound was classed as inactive in assay [12].
`CC/C(=C\C(=N/O)C(N)=O)C(C)[N+](=O)[O-]` (centres undefined): the Potency result in [1], in assay [2], in [17], in assay [5], in assay [8] and in assay [10] was “inactive” each time. Further, the Potency entry in assay [13], in [14], in [18] and in [19] was “inactive” in each case. Also, the outcome in [6] was inactive.
As to `CCCCCCCC/C=C\CCCCCCCC(N)=O`, the Potency entry in assay [1], in assay [2], in [5], in assay [7], in assay [8] and in [9] was “inactive” throughout. The Potency result in assay [10], in assay [13], in [14], in [18] and in assay [15] was “inactive” throughout. In addition, the outcome in assay [16], in [3], in [4], in [6] and in assay [12] was inactive.
